Bioassay records deposited in PubChem BioAssay by Broad Institute.
Many of the other results were omitted from the sample, so hits are more common in it than they were.
IDE exosite inh – exo-site inhibitors of human IDE, primary screen, biochemical, fluorescence anisotropy, probe displacement. purified IDE, FL-6b probe fluorescence polarization; active compounds read low. AID 1259349, 2017. hit rate 6.3% among 17,000. z-score at 20 µM;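 active = z-score of -3 or lower, meaning strong loss of probe binding signal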;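 note: His-tagged human IDE residues 42-1019 made in E. coli with 30 nM FL-6b probe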
Target sequence (P14735 42-1019 limits assumed): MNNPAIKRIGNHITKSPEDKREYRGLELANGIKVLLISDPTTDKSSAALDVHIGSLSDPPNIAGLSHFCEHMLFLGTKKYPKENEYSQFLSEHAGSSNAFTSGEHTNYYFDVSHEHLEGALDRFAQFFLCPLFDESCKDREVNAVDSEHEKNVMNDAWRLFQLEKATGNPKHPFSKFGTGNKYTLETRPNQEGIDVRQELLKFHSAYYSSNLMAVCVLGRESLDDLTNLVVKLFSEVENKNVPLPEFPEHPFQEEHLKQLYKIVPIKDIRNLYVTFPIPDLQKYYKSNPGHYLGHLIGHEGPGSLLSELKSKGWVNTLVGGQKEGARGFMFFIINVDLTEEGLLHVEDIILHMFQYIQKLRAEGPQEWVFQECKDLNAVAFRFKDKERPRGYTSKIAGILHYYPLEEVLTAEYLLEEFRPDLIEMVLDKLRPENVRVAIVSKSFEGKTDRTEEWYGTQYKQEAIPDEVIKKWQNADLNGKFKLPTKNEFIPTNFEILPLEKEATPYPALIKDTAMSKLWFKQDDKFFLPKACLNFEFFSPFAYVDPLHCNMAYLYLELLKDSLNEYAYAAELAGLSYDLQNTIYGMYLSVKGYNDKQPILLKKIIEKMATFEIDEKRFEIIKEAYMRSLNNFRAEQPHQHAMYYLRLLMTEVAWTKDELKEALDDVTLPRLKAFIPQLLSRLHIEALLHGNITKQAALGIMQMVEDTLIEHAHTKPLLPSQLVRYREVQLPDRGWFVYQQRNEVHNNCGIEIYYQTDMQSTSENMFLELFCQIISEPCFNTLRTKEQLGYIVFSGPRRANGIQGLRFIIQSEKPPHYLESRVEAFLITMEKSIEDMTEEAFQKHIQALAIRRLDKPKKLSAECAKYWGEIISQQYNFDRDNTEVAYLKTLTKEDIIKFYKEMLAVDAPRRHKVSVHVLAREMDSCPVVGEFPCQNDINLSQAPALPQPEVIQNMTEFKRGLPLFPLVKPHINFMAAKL
A number is an active result.

How did Fc1cccc(CN2[C@@H]3CNC[C@H]2C3c2ccc(-c3cccnc3)cc2)c1 (stereo partly drawn) do in these assays?
IDE exosite inh: inactive

How did CCC(=O)N1CC(=O)N2[C@H](CO)[C@H](c3ccc(C#Cc4cccnc4)cc3)[C@H]2C1 do in these assays?
IDE exosite inh: inactive

Results for O=C(NC1CCCC1)N1CCCCN2[C@H](CO)[C@@H](c3ccc(-c4ccccc4)cc3)[C@H]2C1 ?
IDE exosite inh: inactive

How did CN(C)CC#Cc1ccc([C@@H]2[C@@H](CO)N3CCCCN(C(=O)CN(C)C)C[C@H]23)cc1 do in these assays?
IDE exosite inh: inactive

What do the screens show for `Cc1ccccc1-c1cnc2c(c1)C(=O)N([C@@H](C)CO)C[C@H](C)[C@@H](CN(C)Cc1ccccc1F)O2`?
IDE exosite inh: inactive

Results for CN1C(=O)c2cc(NC(=O)Nc3ccccc3Cl)ccc2OC[C@H]2O[C@H](CC(=O)NCCCN3CCOCC3)CC[C@@H]21 ?
IDE exosite inh: -14.2

What do the screens show for `O=C(c1ccccc1)N1CC(=O)N2[C@H](CO)[C@H](c3ccc(C#Cc4ccccc4)cc3)[C@H]2C1`?
IDE exosite inh: -5.3

How did CC(C)NC(=O)N1[C@@H](C#N)[C@H](c2ccc(C#CC3CCCCC3)cc2)[C@@H]1CO do in these assays?
IDE exosite inh: inactive

What do the screens show for `O=C1[C@@H](Cc2ccc(F)cc2)CCn2cc(nn2)COC[C@H]2CCCN12`?
IDE exosite inh: inactive

Results for COc1ccc2c3c(n(C)c2c1)[C@H](CO)NCC31CN(S(=O)(=O)c2ccc(C)cc2)C1 ?
IDE exosite inh: inactive

How did C[C@@H]1CCCCO[C@@H](CN(C)S(=O)(=O)c2cn(C)cn2)[C@H](C)CN([C@H](C)CO)C(=O)c2cc(N(C)C)ccc2O1 do in these assays?
IDE exosite inh: inactive

What do the screens show for `O=C(NC1CCCC1)N1CCCCN2[C@@H](CO)[C@@H](c3ccc(-c4ccncc4)cc3)[C@@H]2C1`?
IDE exosite inh: inactive

How did CC(C)NC(=O)N1CCCCN2[C@H](CO)[C@@H](c3ccc(C#C[C@@H](C)O)cc3)[C@H]2C1 do in these assays?
IDE exosite inh: inactive

How did COCCNC(=O)C[C@@H]1CC[C@@H]2[C@H](COC[C@H](O)CN2C(=O)c2cc(Cl)cc(Cl)c2)O1 do in these assays?
IDE exosite inh: inactive

Results for Cc1cccc(-c2ccc([C@H]3[C@H]4CN(S(=O)(=O)c5ccccc5F)CCCCN4[C@H]3CO)cc2)c1 ?
IDE exosite inh: inactive

What do the screens show for `COc1ccc(NC(=O)N(C)C[C@@H]2OCCCC[C@H](C)Oc3ccc(NC(=O)c4ccncc4)cc3C(=O)N([C@@H](C)CO)C[C@H]2C)cc1`?
IDE exosite inh: inactive

What do the screens show for `COc1ccccc1CNC(=O)C[C@@H]1CC[C@H]2[C@@H](COC[C@H](O)CN2Cc2ccc3c(c2)OCO3)O1`?
IDE exosite inh: inactive

Results for CC(C)C#Cc1ccc([C@@H]2[C@@H](CO)N3CCCCN(C(=O)NC(C)C)C[C@@H]23)cc1 ?
IDE exosite inh: inactive

Results for CN1C(=O)c2cc(NC(=O)Cc3cccs3)ccc2OC[C@H]2O[C@@H](CC(=O)NCCCN3CCOCC3)CC[C@H]21 ?
IDE exosite inh: inactive

How did Cc1cccc(-c2ccc(C3[C@@H]4CN(C(=O)Nc5ccccc5)C[C@H]3N4)cc2)c1 (stereo partly drawn) do in these assays?
IDE exosite inh: -4.3

How did O=C(CN1CCOCC1)N1CCCCN2[C@H](CO)[C@@H](c3ccc(C#Cc4ccccc4)cc3)[C@H]2C1 do in these assays?
IDE exosite inh: -3.3

What do the screens show for `O=C(C[C@@H]1C[C@@H]2c3cc(NC(=O)NC4CCCC4)ccc3O[C@@H]2[C@H](CO)O1)NCc1ccccc1F`?
IDE exosite inh: inactive

What do the screens show for `CC(C)C#Cc1ccc([C@@H]2[C@@H](CO)N3CCCCN(C(=O)NC(C)C)C[C@H]23)cc1`?
IDE exosite inh: inactive

What do the screens show for `COc1cccc(S(=O)(=O)N2CCCCN3[C@H](C2)[C@H](c2ccc(C#CCC(C)C)cc2)[C@@H]3CO)c1`?
IDE exosite inh: inactive

How did CN(C)CC(=O)N1CCCCN2[C@@H](CO)[C@@H](c3ccc(-c4ccccc4)cc3)[C@@H]2C1 do in these assays?
IDE exosite inh: inactive

What do the screens show for `COc1ccccc1NC(=O)N1CC(=O)N2[C@H](CO)[C@@H](c3ccc(-c4cccc(C)c4)cc3)[C@@H]2C1`?
IDE exosite inh: -9.4

What do the screens show for `COCC(=O)N1[C@H](C#N)[C@H](c2ccccc2-c2cccc(F)c2)[C@H]1CO`?
IDE exosite inh: inactive

Results for CC(C)NC(=O)N1CCCCN2[C@H](CO)[C@H](c3ccc(C#Cc4ccccc4)cc3)[C@H]2C1 ?
IDE exosite inh: -5.02

Results for COc1ccc(-c2ccc([C@@H]3[C@@H](C#N)N(C(=O)NC(C)C)[C@H]3CO)cc2)cc1 ?
IDE exosite inh: inactive

Results for CCCNC(=O)Nc1ccc2c(c1)OC[C@H](C)N(S(C)(=O)=O)C[C@@H](C)[C@H](OC)CN(C)C2=O ?
IDE exosite inh: inactive

What do the screens show for `CCC(=O)N1CC(=O)N2[C@H](CO)[C@H](c3ccc(C#Cc4cccc(F)c4)cc3)[C@@H]2C1`?
IDE exosite inh: -7

How did COCC(=O)N1CC(=O)N2[C@@H](CO)[C@H](c3ccc(C#CC4CCCCC4)cc3)[C@@H]2C1 do in these assays?
IDE exosite inh: inactive

What do the screens show for `OC[C@@H]1[C@@H](c2ccc(-c3ccc(F)cc3)cc2)[C@H]2CN(Cc3ccncc3)CCCCN12`?
IDE exosite inh: inactive

What do the screens show for `COc1ccc(-c2ccc([C@@H]3[C@H]4CN(C(=O)c5ccc(F)cc5)CCCCN4[C@H]3CO)cc2)cc1`?
IDE exosite inh: inactive

Results for CCCC#Cc1ccc([C@@H]2[C@H](C#N)N(C(=O)C3CCCC3)[C@H]2CO)cc1 ?
IDE exosite inh: inactive

What do the screens show for `COc1cc(CN2[C@@H]3CNC[C@H]2C3c2ccc(-c3ccc(C#N)cc3)cc2)cc(OC)c1` (stereo partly drawn)?
IDE exosite inh: inactive

Results for O=C1CN(S(=O)(=O)Cc2ccccc2)C[C@H]2[C@H](c3ccc(C#Cc4ccccc4)cc3)[C@H](CO)N12 ?
IDE exosite inh: inactive

Results for O=C(CN1CCOCC1)N1CCCCN2[C@H](C1)[C@@H](c1ccc(C#Cc3ccccc3)cc1)[C@@H]2CO ?
IDE exosite inh: -6.6

How did COc1cccc(-c2ccc([C@H]3[C@@H](CO)N4C(=O)CN(C(=O)c5ccncc5)C[C@H]34)cc2)c1 do in these assays?
IDE exosite inh: -8

Results for COc1ccccc1NC(=O)Nc1ccc2c(c1)C(=O)N(C)[C@H]1CC[C@H](CC(=O)Nc3ccc4c(c3)COC4)O[C@@H]1CO2 ?
IDE exosite inh: inactive

Results for CCCNC(=O)N(C)C[C@H]1Oc2ncc(C#CC3CCCCC3)cc2C(=O)N([C@H](C)CO)C[C@@H]1C ?
IDE exosite inh: inactive

Results for O=C(C[C@H]1CC[C@H](NC(=O)Nc2ccc(C(F)(F)F)cc2)[C@H](CO)O1)NCc1cccc(F)c1 ?
IDE exosite inh: inactive

What do the screens show for `CCCC#Cc1ccc([C@H]2[C@@H](CO)N(C(C)=O)[C@@H]2CNC(=O)C2CCC2)cc1`?
IDE exosite inh: inactive

Results for CC(C)CC#Cc1ccc([C@@H]2[C@@H](CO)N3C(=O)CN(C(=O)c4cnccn4)C[C@H]23)cc1 ?
IDE exosite inh: inactive

How did O=S(=O)(c1ccccc1)N1CCCCN2[C@H](C1)[C@@H](c1ccc(-c3cncnc3)cc1)[C@@H]2CO do in these assays?
IDE exosite inh: inactive
